# In PubChem BioAssay:
# Where “and” joins values, the source holds several entries; their conditions need not be identical. Equal entries are not always repeated. Inconclusive results are not listed. Calls of active or inactive are those of the source. Cut-off read from the data, not from the text of the source, unless noted: active = inhibition above about 80%; inactive = the rest.
# Legend:
# [1] = growth inhibition of DIPG glioma cells, dose response, cell-based, SU-DIPG-XIII, MIPE4.0, CellTiter-Glo, qHTS (AID 1347061; cut-off not given, nearly all actives have AC50 up to about 37 µM;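 note: cells exposed to compound for 48 hours before readout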); conditions: SU-DIPG-XIII viability, CellTiter-Glo ATP luminescence
# [2] = growth inhibition of DIPG glioma cells, dose response, cell-based, SU-DIPG-IV, MIPE4.0, CellTiter-Glo, qHTS (AID 1347063; cut-off not given, nearly all actives have AC50 up to about 30 µM;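 note: compound exposure lasted 48 hours before the viability readout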); conditions: SU-DIPG-IV viability, CellTiter-Glo ATP luminescence
# [3] = viability loss in pontine glioma line – cell-based, SU-DIPG-XXV, MIPE5.0, CellTiter-Glo, qHTS, dose response (AID 1347065; cut-off not given, nearly all actives have AC50 up to about 26 µM;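 note: cells exposed to compound for 48 hours before ATP readout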); conditions: CellTiter-Glo ATP luminescence
# [4] = JHH-DIPG-1 glioma cell viability, MIPE5.0 library, CellTiter-Glo luminescence, qHTS (AID 1347067; cut-off not given, nearly all actives have AC50 up to about 26 µM;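 note: cells exposed to compound for 48 hours before readout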); conditions: JHH-DIPG-1 glioma viability, CellTiter-Glo ATP luminescence
# [5] = sensitizers of A549 cells to miR-34 induction, primary screen, imaging, A549 dox-inducible miR-34, nuclei and caspase counts (AID 1347080;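 active = compounds whose cell count with miR-34 switched on is under 0.7 times the count with it off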); conditions: A549 miR-34 inducible, Hoechst nuclei count, 48 h
# [6] = modifiers of HSF1 nuclear foci, imaging, Selleck Cancer Library (AID 1347162; in the data active = plate-normalised HSF1 focus index below about 0.46); conditions: human cells, at 10 µM; SSMD: measured here: HSF1 foci SSMD mean; cell count: measured here: cell number; plate-normalised HSF1 focus index: stronger effect = lower value
# [7] = LFS_MB_P medulloblastoma growth inhibition, cell-based, chromothripsis tumors, cisplatin or BGB combos (AID 1671449); conditions: LFS_MB_P medulloblastoma cells;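 note: cells exposed for 96 hours; 0% = vehicle DMSO and 100% = killing by high DMSO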
# [8] = HDN33 neuroblastoma growth inhibition, cell-based, chromothripsis tumors, cisplatin or BGB combos (AID 1671450); conditions: HDN33 neuroblastoma cells, stronger effect = higher value;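 note: cells exposed to compound for four days; 0% = vehicle DMSO and 100% = cell killing by high DMSO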
# [9] = ICB984 medulloblastoma cell growth inhibition, synergistic combos for chromothripsis tumors, cisplatin or BGB combos (AID 1671451; call rule not given here;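 note: cells exposed for 96 hours before readout; 0% = vehicle DMSO and 100% = killing by high DMSO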); conditions: ICB984 medulloblastoma cells, drug combinations, stronger effect = higher value
# [10] = LFS_MB_1R medulloblastoma cell growth inhibition, synergistic combos for chromothripsis tumors, cisplatin or BGB combos (AID 1671452); conditions: LFS_MB_1R medulloblastoma cells, stronger effect = higher value;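 note: cells exposed for 96 hours before readout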
# [11] = HTB85 osteosarcoma cell growth inhibition, synergistic combos for chromothripsis tumors, BGB or cisplatin IC20 combos (AID 1671453); conditions: HTB85 osteosarcoma cells, drug combinations, stronger effect = higher value;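 note: cells exposed for 96 hours before readout; 0% = vehicle DMSO and 100% = high DMSO killing control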
# [12] = MDA-MB-436 breast carcinoma cell growth inhibition, synergistic combos for chromothripsis tumors, BGB or cisplatin combos (AID 1671458; call rule not given here;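 note: cells exposed for 96 hours; 0% = vehicle DMSO and 100% = killing by high DMSO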); conditions: MDA-MB-436 breast carcinoma growth inhibition, drug combinations, stronger effect = higher value
# [13] = growth inhibition of BT084 medulloblastoma cells, cell-based, ICGC_MB145, cisplatin and BGB IC40 combos (AID 1671461); conditions: drug combinations, stronger effect = higher value;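 note: cells exposed to drugs for 96 hours; 0% = vehicle DMSO and 100% = high DMSO full killing control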
# [14] = growth inhibition of RCMB18 medulloblastoma cells, cell-based, cisplatin and BGB IC40 combos (AID 1671462); conditions: stronger effect = higher value;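 note: cells exposed to compound for four days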
# [15] = growth inhibition of CRL1545 osteosarcoma cells, cell-based, cisplatin and BGB IC20 combos (AID 1671464); conditions: stronger effect = higher value;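 note: cells exposed to compound for 96 hours before readout; 0% = vehicle DMSO and 100% = high DMSO killing control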
# [16] = measured here: combination with BGB IC40, at 0.05 µM
# [17] = measured here: with BGB IC20 combination, at 0.5 µM
# [18] = measured here: with cisplatin IC20 combination, at 0.5 µM
# [19] = measured here: combination with cisplatin, at 0.5 µM
smiles,measurement,setting,value
CC(C)(C)OC(=O)Nc1ccc(-c2cc(C(=O)NCCCCCCC(=O)NO)no2)cc1,AC50,[1],13.2 µM (active)
same,AC50,[2],2.64 µM (active)
same,AC50,[3],2.95 µM (active)
same,AC50,[4],3.72 µM (active)
same,fold change,"[5]; stronger effect = lower value, cell number ratio, induced over uninduced",1.08 (inactive)
same,fold change,[5]; measured here: relative caspase fold change +Dox/-Dox,1.18
same,cell count,"[5]; measured here: total cells with miR-34 induction, stronger effect = lower value",3170
same,cell count,[5]; measured here: total cells without miR-34 induction,2940
same,SSMD,[6],-0.325
same,cell count,[6],7020
same,plate-normalised HSF1 focus index,[6],0.983 (inactive)
same,inhibition,"[7]; at 0.5 µM, stronger effect = higher value",-18.3% (inactive) and -10.4% (inactive)
same,inhibition,"[7]; measured here: combination with BGB IC20, at 0.005 µM",-24.2% and -11.2%
same,inhibition,"[7]; measured here: combination with BGB IC40, at 0.005 µM",-24.3% and -8.96%
same,inhibition,[7]; [16],-25.1% and 5.48%
same,inhibition,"[7]; measured here: combination with cisplatin, at 0.5 µM, stronger effect = higher value",-19.2% and 23.7%
same,inhibition,"[7]; measured here: combination with cisplatin, at 5 µM, stronger effect = higher value",70% and 74.7%
same,inhibition,"[8]; BGB combo, at 5 µM",75.4% and 95.4%
same,inhibition,[8]; at 0.5 µM,-11.6% (inactive) and 3.28% (inactive)
same,inhibition,"[8]; cisplatin combo, at 5 µM",84.3% and 99.1%
same,inhibition,[8]; [17],-23% and -2.22%
same,inhibition,[8]; [18],1.12% and 13.2%
same,inhibition,"[8]; single agent, at 5 µM",86.2% and 98%
same,inhibition,"[9]; BGB IC20 combo, at 0.005 µM",-9.7% and -9.21%
same,inhibition,"[9]; BGB IC40 combo, at 0.005 µM",-27.3% and -46%
same,inhibition,"[9]; BGB IC40 combo, at 0.05 µM",38.6% and 39.7%
same,inhibition,[9]; at 0.5 µM,-16.4% (inactive) and -21.9% (inactive)
same,inhibition,"[9]; cisplatin combo, at 0.05 µM",35.7% and 37.3%
same,inhibition,"[9]; cisplatin combo, at 0.5 µM",-28% and -20.5%
same,inhibition,"[9]; cisplatin combo, at 5 µM",-41.9% and -70.6%
same,inhibition,"[9]; measured here: 5 uM single agent, at 5 µM",-17.6% and -12.3%
same,inhibition,[10]; at 0.5 µM,-23.9% (inactive) and 0.63% (inactive)
same,inhibition,[10]; [16],-39.1% and -9.87%
same,inhibition,[10]; [19],-43.1% and 4.1%
same,inhibition,"[10]; measured here: combination with cisplatin, at 5 µM",61.5% and 70.7%
same,inhibition,[11]; at 0.5 µM,-17.8% (inactive) and -4.69% (inactive)
same,inhibition,"[11]; measured here: with BGB IC20, at 0.5 µM",-25.7% and -17.1%
same,inhibition,"[11]; measured here: with BGB IC20, at 5 µM",49.9% and 86.7%
same,inhibition,"[11]; measured here: with cisplatin IC20, at 0.5 µM",-5.92% and 8.08%
same,inhibition,"[11]; measured here: with cisplatin IC20, at 5 µM",62.7% and 92.5%
same,inhibition,"[11]; single agent, at 5 µM",77.5% and 87.2%
same,inhibition,[12]; at 0.5 µM,-5.18% (inactive) and -14.7% (inactive)
same,inhibition,"[12]; measured here: BGB combination, at 0.5 µM",-6.05% and -29.4%
same,inhibition,"[12]; measured here: BGB combination, at 5 µM",54.7% and 62.5%
same,inhibition,"[12]; measured here: cisplatin combination, at 0.5 µM",-18.7% and -11.1%
same,inhibition,"[12]; measured here: cisplatin combination, at 5 µM",56.9% and 63%
same,inhibition,[13]; at 0.5 µM,9.8% (inactive) and 2.37% (inactive)
same,inhibition,"[13]; cisplatin combination, at 0.5 µM",8.11% and 13.2%
same,inhibition,"[13]; cisplatin combination, at 5 µM",29.8% and 83.8%
same,inhibition,"[13]; measured here: BGB IC40 combination 0.05 uM, at 0.05 µM",-31% and -31.3%
same,inhibition,"[13]; single agent, at 5 µM",33.2% and 32%
same,inhibition,[14]; at 0.5 µM,-13.3% (inactive) and 2% (inactive)
same,inhibition,"[14]; cisplatin combo, at 5 µM",55.6% and 86.3%
same,inhibition,"[14]; measured here: BGB IC40 combination, at 0.05 µM",43.9% and -7.68%
same,inhibition,[14]; [19],-24.8% and 36.6%
same,inhibition,"[14]; single agent, at 5 µM",42.9% and 30.3%
same,inhibition,[15]; at 0.5 µM,51.1% (inactive) and 53.4% (inactive)
same,inhibition,[15]; [17],34.6% and 54.1%
same,inhibition,[15]; [18],58.7% and 53.1%
same,inhibition,"[15]; single agent, at 0.05 µM",-13.9% and 7.41%
same,inhibition,"[15]; single agent, at 5 µM",94% and 95%
